The values below come from PubChem BioAssay (Tox21).

Values joined by “and” are separate entries in the source; they are usually repeats but may differ in a detail not shown here. Equal values may be shown once. Unmarked numbers belong to inactive results. Inconclusive results are not listed. Some structures have more than one record in an assay (separate samples or runs), and their calls can disagree. Active and inactive are the calls of the source. Unless noted, the call rests on the fitted dose curve.

Experiment [1] concerns the target Acetylcholinesterase (Homo sapiens) (UniProt P22303). Kind of experiment: Acetylcholinesterase (AChE) small molecule antagonists: colormetric cell-based qHTS assay (AID 1347395). Further: nearly all actives have a fitted effect of over 30% in size. Further: potency means the concentration at half of the fitted maximal effect. The essentials:
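SH-SY5Y cells, plated overnight at 37 C, were exposed to compounds for 30 min at 37 C and 5% CO2. Acetylthiocholine plus DTNB was then added, and thiocholine from endogenous AChE was quantified colorimetrically after 90 min at 37 C.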

For experiment [2] the target is unchanged. As to the kind of experiment: Acetylcholinesterase (AChE) small molecule antagonists: enzyme-based qHTS assay (AID 1347397). Further: nearly all actives have a fitted effect of over 55% in size. The following applies: Potency: AChE enzyme activity inhibition; outcome: AChE enzyme activity inhibition. The procedure, abridged: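 Enzyme inhibition was scored from DTNB-detected thiocholine formed by recombinant human AChE acting on acetylthiocholine. The 30 min compound preincubation and 10 min substrate reaction were both run at room temperature, with DMSO as vehicle control.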

Experiment [3] shares this target. Kind of experiment: Acetylcholinesterase (AChE) small molecule antagonists: fluorescence cell-based qHTS assay (AID 1347398). Further: nearly all actives have a fitted effect of over 50% in size. The following applies: Potency: AChE activity; outcome: AChE activity. The essentials:
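Endogenous acetylcholinesterase of SH-SY5Y neuroblastoma cells is measured in situ. After overnight attachment and 30 min compound exposure, cells receive acetylthiocholine and Thiolite Green; fluorescence is read after 40 min at room temperature.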

Experiment [4] deals with Androgen receptor (Homo sapiens) (UniProt P10275). Kind of experiment: qHTS assay to identify small molecule antagonists of the androgen receptor (AR) signaling pathway (AID 743035; active means well fitted inhibition curve with a large enough effect in the signal ratio in the repeat runs, not every such curve was filed as active; the % refers to the signal ratio; further: potency means the concentration at half of the fitted maximal effect). The essentials: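 Fluorescence from a beta-lactamase FRET substrate (LiveBLAzer B/G, 2 h, room temperature) measured inhibition of R1881-stimulated signaling in GeneBLAzer AR-UAS-bla HEK293 cells exposed to compound for 16 h at 37C.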

Experiment [5] shares this target. As to the kind of experiment: qHTS assay to identify small molecule agonists of the androgen receptor (AR) signaling pathway using the MDA cell line (AID 743040; active means well fitted curve in the direction sought with a large enough effect in the repeat runs; an effect the other way counts as inactive or inconclusive; further: nearly all actives have a fitted effect of over 20% in size; further: potency means the concentration at half of the fitted maximal effect). The procedure, abridged:
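Human breast carcinoma MDA-kb2 reporter cells (MMTV-luc, AR/GR elements) were treated for 16 h at 37C in 0% CO2 following a 5 h settling period. Signal was quantified by ONE-Glo luminescence.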

For experiment [6] the target is unchanged. Kind of experiment: qHTS assay to identify small molecule antagonists of the androgen receptor (AR) signaling pathway using the MDA cell line (AID 743042; active means well fitted curve in the direction sought with a large enough effect in the repeat runs; an effect the other way counts as inactive or inconclusive; further: nearly all actives have a fitted effect of over 55% in size; further: potency means the concentration at half of the fitted maximal effect). The procedure, abridged: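 MDA-kb2 breast carcinoma cells carrying MMTV-luciferase (AR/GR responsive) were co-treated with compounds and the agonist R1881 for 16 h at 37C. Inhibition read as ONE-Glo luminescence; CellTiter-Fluor fluorescence measured in parallel for cytotoxicity.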

The target in experiment [7] is Nuclear receptor subfamily 1 group I member 2 (Rattus norvegicus) (UniProt Q9R1A7). As to the kind of experiment: Rat pregnane X receptor (rPXR) activation by small molecules, qHTS assay (AID 1346983; active means well fitted curve in the direction sought with a large enough effect in the repeat runs; an effect the other way counts as inactive or inconclusive; further: nearly all actives have a fitted effect of over 20% in size). The following applies: rPXR luciferase reporter cells, One-Glo luminescence, 24 h; max activation: hits give high values. The procedure, abridged:
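Cell-based rPXR activation assay: rPXR cells, 2,000 per well, rested 5hr at 37 C, then exposed to compounds in DMSO for 24 hr at 37 C. Luciferase activity read by One-Glo luminescence after 30 min at room temperature.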

In experiment [8] the target is Nuclear receptor subfamily 1 group I member 2 (Homo sapiens) (UniProt O75469). Kind of experiment: Human pregnane X receptor (PXR) activation by small molecules, qHTS assay (AID 1346985; active means well fitted curve in the direction sought with a large enough effect in the repeat runs; an effect the other way counts as inactive or inconclusive; further: nearly all actives have a fitted effect of over 40% in size; further: potency means the concentration at half of the fitted maximal effect). The procedure, abridged:
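DPX-2 cells (HepG2 co-transfected with a PXR response element and a CYP3A4-promoter luciferase construct) were seeded at 2,000 per well, rested 5 hr at 37C, then exposed to DMSO-dissolved compounds for 24 hr. Activation was read as luciferase luminescence.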

Experiment [9] has as its target Estrogen receptor (Homo sapiens) (UniProt P03372). Kind of experiment: qHTS assay to identify small molecule antagonists of the estrogen receptor alpha (ER-alpha) signaling pathway (AID 743069; active means well fitted curve in the direction sought with a large enough effect in the signal ratio in the repeat runs, not every such curve was filed as active; the % refers to the signal ratio). The essentials: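 Reporter cells (ER-alpha-bla, HEK293 background) are conditioned overnight in stripped-serum medium (2% charcoal-stripped FBS). Compound and 17beta-estradiol exposure runs 18 hr at 37C, 5% CO2.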

In experiment [10] the target is Nuclear receptor subfamily 1 group I member 2 (Homo sapiens) (UniProt O75469). Kind of experiment: CYP3A4 induction through human pregnane X receptor (PXR) by small molecules, qHTS assay (AID 1346984; active means well fitted curve in the direction sought with a large enough effect in the repeat runs; an effect the other way counts as inactive or inconclusive; further: nearly all actives have a fitted effect of over 40% in size; further: potency means the concentration at half of the fitted maximal effect). The procedure, abridged: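 Luminescence readout: luciferase signal after One-Glo (30 min, room temperature), following 3 h at 37C with 3uM final Luciferin-IPA P450 substrate. Cells were DPX-2 (HepG2, PXR/CYP3A4-luc co-transfected) dosed for 24 h.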

The target in experiment [11] is Androgen receptor (Homo sapiens) (UniProt P10275). As to the kind of experiment: qHTS assay to identify small molecule agonists of the androgen receptor (AR) signaling pathway (AID 743036; active means well fitted activation curve with a large enough effect in the signal ratio in the repeat runs, with a control signal flat, not every such curve was filed as active; the % refers to the signal ratio). The essentials:
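HEK293 cells stably carrying a UAS-driven beta-lactamase reporter (GeneBLAzer AR-UAS-bla-GripTite) were plated at 2,000 cells/well, rested 4 h at 37C, then exposed to compounds in DMSO for 16 h. LiveBLAzer B/G FRET substrate was added for 2 h at room temperature; fluorescence read.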

In experiment [12] the target is Acetylcholinesterase (Homo sapiens) (UniProt P22303). As to the kind of experiment: Acetylcholinesterase (AChE) small molecule antagonists: enzyme-based qHTS assay with human liver microsomes (AID 1347399). Further: nearly all actives have a fitted effect of over 60% in size. The following applies: Potency: qHTS inhibition; outcome: qHTS inhibition. The essentials: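 Recombinant human AChE (50 mU/mL in the enzyme mix) and human liver microsomes (0.25 mg/mL final) were preincubated with compound and NADPH (0.25 mg/mL final) for 30 min at 37 C. Acetylthiocholine/DTNB was then added; thiocholine was read colorimetrically after 10 min at room temperature.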
On the % scale 0 is the no-effect control and ±100 the full control effect.

Sequence of Estrogen receptor (Homo sapiens) (P03372 whole entry, looked up): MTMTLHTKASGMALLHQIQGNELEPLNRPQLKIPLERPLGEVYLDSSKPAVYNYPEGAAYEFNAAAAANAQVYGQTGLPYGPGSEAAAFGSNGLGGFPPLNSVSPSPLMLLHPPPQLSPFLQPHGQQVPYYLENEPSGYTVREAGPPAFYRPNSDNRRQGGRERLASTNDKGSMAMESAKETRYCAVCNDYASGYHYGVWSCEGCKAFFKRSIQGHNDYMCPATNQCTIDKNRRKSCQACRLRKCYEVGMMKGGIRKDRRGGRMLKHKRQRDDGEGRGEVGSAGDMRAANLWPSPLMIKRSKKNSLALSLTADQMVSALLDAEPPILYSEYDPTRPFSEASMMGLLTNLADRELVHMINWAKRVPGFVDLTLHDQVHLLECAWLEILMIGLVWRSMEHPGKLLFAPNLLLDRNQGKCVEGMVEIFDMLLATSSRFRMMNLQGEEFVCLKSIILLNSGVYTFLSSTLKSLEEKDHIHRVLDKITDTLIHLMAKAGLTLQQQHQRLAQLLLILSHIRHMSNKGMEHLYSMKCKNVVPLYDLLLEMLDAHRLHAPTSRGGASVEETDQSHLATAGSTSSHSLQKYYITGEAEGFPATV
Sequence of Androgen receptor (Homo sapiens) (P10275 whole entry, looked up): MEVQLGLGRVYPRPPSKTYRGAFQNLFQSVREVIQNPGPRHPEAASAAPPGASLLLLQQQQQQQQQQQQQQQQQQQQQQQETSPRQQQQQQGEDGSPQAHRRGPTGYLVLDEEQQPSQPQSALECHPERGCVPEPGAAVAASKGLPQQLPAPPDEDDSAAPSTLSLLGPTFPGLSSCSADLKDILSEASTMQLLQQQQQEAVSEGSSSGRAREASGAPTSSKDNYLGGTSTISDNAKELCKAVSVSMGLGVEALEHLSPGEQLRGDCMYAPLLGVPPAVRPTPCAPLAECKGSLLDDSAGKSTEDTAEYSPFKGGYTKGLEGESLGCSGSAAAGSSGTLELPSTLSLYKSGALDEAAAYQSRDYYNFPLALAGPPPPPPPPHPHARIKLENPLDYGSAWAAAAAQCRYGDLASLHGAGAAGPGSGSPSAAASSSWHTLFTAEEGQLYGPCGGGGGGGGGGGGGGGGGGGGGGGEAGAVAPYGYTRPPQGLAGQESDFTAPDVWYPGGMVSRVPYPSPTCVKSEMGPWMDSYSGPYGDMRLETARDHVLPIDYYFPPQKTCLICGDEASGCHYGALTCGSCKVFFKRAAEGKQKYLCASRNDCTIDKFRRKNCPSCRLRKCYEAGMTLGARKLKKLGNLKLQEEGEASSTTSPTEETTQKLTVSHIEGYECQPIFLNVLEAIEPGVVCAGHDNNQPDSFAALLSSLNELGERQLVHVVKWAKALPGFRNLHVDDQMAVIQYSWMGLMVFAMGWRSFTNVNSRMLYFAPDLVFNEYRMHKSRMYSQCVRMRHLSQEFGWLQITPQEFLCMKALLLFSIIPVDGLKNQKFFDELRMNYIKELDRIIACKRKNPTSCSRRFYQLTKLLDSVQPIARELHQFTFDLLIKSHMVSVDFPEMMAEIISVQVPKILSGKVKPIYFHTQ
Sequence of Nuclear receptor subfamily 1 group I member 2 (Rattus norvegicus) (Q9R1A7 whole entry, looked up): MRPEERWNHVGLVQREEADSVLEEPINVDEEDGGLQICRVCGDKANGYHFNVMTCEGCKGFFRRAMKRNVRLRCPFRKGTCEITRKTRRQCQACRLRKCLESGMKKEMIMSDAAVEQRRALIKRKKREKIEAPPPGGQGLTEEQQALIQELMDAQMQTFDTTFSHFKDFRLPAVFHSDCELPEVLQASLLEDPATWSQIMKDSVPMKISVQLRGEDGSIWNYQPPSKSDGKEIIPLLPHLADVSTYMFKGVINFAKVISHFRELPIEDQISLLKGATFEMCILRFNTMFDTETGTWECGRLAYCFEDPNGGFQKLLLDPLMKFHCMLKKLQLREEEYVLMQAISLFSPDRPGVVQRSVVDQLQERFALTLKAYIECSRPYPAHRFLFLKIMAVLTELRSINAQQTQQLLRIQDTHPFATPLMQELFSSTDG
Sequence of Acetylcholinesterase (Homo sapiens) (P22303 whole entry, looked up): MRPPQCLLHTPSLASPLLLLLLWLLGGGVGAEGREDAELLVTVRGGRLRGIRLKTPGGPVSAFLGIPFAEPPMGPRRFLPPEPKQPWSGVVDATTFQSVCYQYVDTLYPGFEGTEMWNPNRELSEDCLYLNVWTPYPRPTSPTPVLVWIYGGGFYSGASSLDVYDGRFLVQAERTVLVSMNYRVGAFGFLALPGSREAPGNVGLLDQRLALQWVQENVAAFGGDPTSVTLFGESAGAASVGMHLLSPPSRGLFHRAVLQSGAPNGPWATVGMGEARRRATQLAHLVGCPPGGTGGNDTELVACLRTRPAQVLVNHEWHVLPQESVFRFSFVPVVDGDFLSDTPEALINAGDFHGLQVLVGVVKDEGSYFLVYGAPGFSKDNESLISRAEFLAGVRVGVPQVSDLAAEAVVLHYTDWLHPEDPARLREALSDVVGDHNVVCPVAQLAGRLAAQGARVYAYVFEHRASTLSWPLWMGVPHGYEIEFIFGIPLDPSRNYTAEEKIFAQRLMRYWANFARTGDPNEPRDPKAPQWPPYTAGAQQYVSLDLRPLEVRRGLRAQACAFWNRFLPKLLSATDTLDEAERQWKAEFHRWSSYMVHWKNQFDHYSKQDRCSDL

`CC[C@]1(O)C[C@@H]2CN(CCc3c([nH]c4ccccc34)[C@@](C(=O)OC)(c3cc4c(cc3OC)N(C)[C@H]3[C@@](O)(C(=O)OC)[C@H](OC(C)=O)[C@]5(CC)C=CCN6CC[C@]43[C@@H]65)C2)C1`: the Potency result in [1], in experiment [2] and in experiment [3] was “inactive” each time.
On to `OC(c1ccccc1)(c1ccccc1)C1CN2CCC1CC2` (stereo not given), for which the Potency result in experiment [4], in experiment [6] and in experiment [8] was “inactive” in each case. The Potency in [5] is 26.6 µM (active). For the same molecule, the max activation in experiment [7] is 17.5%.
As to `C#CCN1CC(=O)N(COC(=O)C2C(C=C(C)C)C2(C)C)C1=O` (stereo not given), the max activation in [7] is 7.13%. The Potency result in [8] is “inactive”.
Consider `CNC1(c2ccccc2Cl)CCCCC1=O` (stereo not given), for which the Potency entry in experiment [9] was “inactive”. The max activation in experiment [7] was -2.7% and 3.43%.
On to `COc1ccc2c(c1)C13CCCC[C@@H]1C(C2)N(C)CC3` (stereo not given in full), for which the Potency entry in experiment [9], in experiment [10] and in experiment [8] was “inactive” throughout. In addition, the max activation in experiment [7] is -0.312%.
As to `S=C(S)N1CCNCC1`, in experiment [7], the max activation is -2.4%. Besides, the Potency result in experiment [10] and in experiment [8] was “inactive” each time.
For `CC(C)NC[C@@H](O)COc1ccc(CC(N)=O)cc1`, the Potency result in [1] and in [2] was “inactive” throughout.
As for `CNCCCN1c2ccccc2CCc2ccccc21`, the Potency entry in experiment [1], in [2] and in experiment [3] was “inactive” throughout.
Regarding `CC1(C)OC[C@@H]2O[C@@]3(C(=O)O)OC(C)(C)O[C@H]3[C@@H]2O1`, the Potency result in [1], in experiment [2] and in [3] was “inactive” in each case.
Regarding `CCN(CC)CCO[C@H]1CC[C@@]2(C)C(=CC[C@@H]3[C@@H]2CC[C@]2(C)C(=O)CC[C@@H]32)C1`, the Potency result in [9] is “inactive”. The max activation in experiment [7] was 3.39%. The Potency in experiment [10] is 7.94 µM (active).
On to `C[C@]12CC[C@H]3[C@@H](CCC4=CC(=O)CC[C@@]43C)[C@@H]1CC[C@H]2O`, for which the max activation in experiment [7] was -0.613%. Also, the Potency result in experiment [10] was “inactive”.
Consider `c1ccc(C2(N3CCCC3)CCCCC2)cc1`, for which the Potency in experiment [10] is 1.58 µM (active); in [8], 5.01 µM (active).
As to `COc1ccc(-c2nc3ccc(C4=NNC(=O)CC4C)cc3[nH]2)cc1` (stereo not given), the Potency result in [1] and in [2] was “inactive” each time.
`CCCC(=O)Nc1ccc(OCC(O)CNC(C)C)c(C(C)=O)c1` (stereo not given): the Potency result in [1], in experiment [2] and in experiment [3] was “inactive” throughout.
`C=C[C@H]1CN2CC[C@H]1C[C@@H]2[C@@H](O)c1ccnc2ccccc12`: the max activation in experiment [7] was -2.95%. The Potency result in [10] and in experiment [8] was “inactive” in each case.
With `CC(C)[C@@]1(NC(=O)[C@@H]2C[C@@H]3c4cccc5[nH]cc(c45)C[C@H]3N(C)C2)O[C@@]2(O)[C@@H]3CCCN3C(=O)[C@H](Cc3ccccc3)N2C1=O`, the max activation in experiment [7] is -8.17%.
For `COc1ccc(OC)c(C(O)CNC(=O)CN)c1` (stereo not given), the Potency entry in experiment [1], in experiment [2] and in experiment [3] was “inactive” each time.
In the case of `COC(=O)C1=C(C)NC(C)=C(C(=O)OCCN(C)Cc2ccccc2)C1c1cccc([N+](=O)[O-])c1` (stereo not given), the Potency result in experiment [1] and in experiment [2] was “inactive” throughout.
For the molecule `CC(C)CCCC(C)N` (stereo not given), the Potency entry in experiment [1], in experiment [2] and in experiment [3] was “inactive” each time.
Turning to `CCCCCCCCCC(=O)O[C@H]1CC[C@H]2[C@@H]3CCC4=CC(=O)CC[C@]4(C)[C@H]3CC[C@]12C`, the Potency result in [9], in experiment [10] and in experiment [8] was “inactive” throughout. Also, the max activation in [7] was -1.38%.
On to `COc1ccc2c3c1O[C@H]1C(=O)CC[C@H]4[C@@H](C2)N(C)CC[C@]314`, for which the Potency entry in experiment [9], in [10] and in experiment [8] was “inactive” throughout. The max activation in experiment [7] was -2.81%.
Regarding `CCCC(=O)OC(C(Cl)(Cl)Cl)P(=O)(OC)OC` (stereo not given), the Potency entry in experiment [4], in [11], in experiment [6], in experiment [9] and in experiment [8] was “inactive” in each case. In addition, the Potency in experiment [5] is 33.5 µM (active). The max activation in experiment [7] was 0.574%.
As to `CO[C@H]1[C@@H](O)C[C@H](O[C@H]2[C@@H](O)C[C@H](O[C@H]3[C@@H](O)C[C@H](O[C@H]4CC[C@@]5(C)[C@H](CC[C@@H]6[C@@H]5C[C@@H](O)[C@]5(C)[C@@H](C7=CC(=O)OC7)CC[C@]65O)C4)O[C@@H]3C)O[C@@H]2C)O[C@@H]1C`, the Potency in experiment [4] is 0.338 µM (active); in experiment [6] it was 1.68 µM (active). Moreover, the max activation in [7] was -4.43%. Besides, the Potency result in [10] and in experiment [8] was “inactive” in each case.
For the molecule `CCCCC(=O)O`, the Potency entry in [1], in experiment [2] and in experiment [3] was “inactive” each time.
As for `C[N+]1(C)CCCCC1COC(=O)C(O)(c1ccccc1)c1ccccc1` (stereo not given), the Potency result in experiment [4], in experiment [11], in experiment [5], in experiment [6] and in experiment [8] was “inactive” throughout. Moreover, the max activation in [7] is 2.59%.
Regarding `NCCNCCNCCNCCN`, the Potency in experiment [1] was 79.3 µM (active). In addition, the activity, negative = inhibition in experiment [1] was 4.34% [at 10.5 µM]. Also, the Potency result in [2] and in experiment [12] was “inactive” in each case. In addition, the activity change, negative = inhibition in experiment [3] is 0.135% [at 10.5 µM].
For `[S]=[Sb](=[S])[S][Sb](=[S])=[S]`, in [7], the max activation was -0.774%. Also, the Potency entry in experiment [8] was “inactive”.
Regarding `NC(N)=NCCN1CCCCCCC1`, the activity, negative = inhibition in [1] is 6.69% [at 0.435 µM]. Also, the activity change, negative = inhibition in [2] is 0% [at 0.435 µM]; in experiment [3] it was 3.67% [at 0.439 µM].
